High-throughput results: PubChem, National Center for Advancing Translational Sciences (NCATS)
Hits are enriched below; roughly 9.3% of the tested compounds scored in any of these assays.
Vaccinia Venus: vaccinia inhibition (Venus reporter). Vaccinia virus Venus reporter expression, fluorescence. Potency, µM (series often up to 36.5 µM), inactives show at the top dose activity change, negative = inhibition, hits mostly inhibitors. 330,000 tested, 0.46% active; calls by dose curve; tested in A549 cells; further: potency means the concentration at half of the fitted maximal effect; nearly all actives have a fitted effect of over 30% in size
HCV inh: inhibitors of hepatitis C virus infection | Potency, µM (titrated, usually from 41.8 µM), without a hit: at the top dose activity change, negative = inhibition, most hits filed as inhibitors | 340,000 tested, 3.4% active | Huh7.5.1 HCVcc-Cre infection, luciferase reporter, 44 h; further: potency means the concentration at half of the fitted maximal effect
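Whole-lifecycle infectious HCVcc-Cre system; cells 1,000/well, compound then virus (~0.5 moi) added 4 h after plating, 44 h culture. Luciferase read 15 sec following 15 min substrate incubation, room temp.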
HCMV antiviral: inhibitors of human cytomegalovirus | AID 1259415 | activity change, negative = inhibition, % at 57.5 µM | 410,000 tested, 4.5% active | HFF cells, HCMV-luciferase reporter, 72 h; hits give low values; in the data active means activity change below about -60%; inconclusive means no clear call, values can overlap the other calls; inactive means above about -39%
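Cell-based, HFFs, 1000 cells/well, 16 h 37C; cpds in DMSO + HCMV-luc, MOI 1 PFU/cell; 72 h 37C; OneGlo luminescence after 5 min RT; norm. to buffer vs Salinomycin 10uM.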
Sm TGR inh: S. mansoni TGR enzyme inhibition. Potency, µM (titrated, usually from 114 µM), inactives show at the highest dose activity change, negative = inhibition, hits mostly inhibitors. AID 485364. 360,000 tested, 3% active. purified TGR, DTNB reduction, TNB absorbance 405 nm. Q962Y6; further: potency means the concentration at half of the fitted maximal effect; nearly all actives have a fitted effect of over 60% in size
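First, TGR (20 nM dispensed) and NADPH were mixed with compound. Second, a 15 min room-temperature incubation followed. Third, further NADPH and then DTNB were added to start the reaction. Finally, TNB absorbance was monitored kinetically.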
Vaccinia mCherry: inhibitors of vaccinia virus infection (mCherry reporter signal); Vaccinia virus mCherry reporter infection, fluorescence; AID 720579; 310,000 tested, 0.63% active; Potency, µM (titrated, usually from 36.5 µM), inactives show at the highest dose activity change, negative = inhibition, most hits filed as inhibitors; calls by dose curve; tested in A549 cells; further: potency means the concentration at half of the fitted maximal effect; nearly all actives have a fitted effect of over 35% in size
FMDV inh: blocks foot and mouth disease virus; Potency, µM (series often up to 57.9 µM), inactives show at the top dose activity change, negative = inhibition, usual class: inhibitors; FMDV antiviral cell-based qHTS; 410,000 tested, 1.2% active; AID 1159524; calls by dose curve; tested in HEK293T cells; further: read-out not given here; potency means the concentration at half of the fitted maximal effect; nearly all actives have a fitted effect of over 45% in size
* marks the source's active call; other numbers are inactive results; i = inactive; ? = inconclusive; . = no result shown; + = active, no number; ! = a repeat was not active; [ ] = remark or other dose. Unless noted, the call rests on the fitted dose curve; in most records, active means well fitted curve in the direction sought with a large enough effect; inconclusive means small, poorly fitted or top-dose-only effect, or another doubt; inactive means no such curve, though single readings can be large; an effect the other way counts as inactive or inconclusive. On the % scale 0 is the no-effect control and ±100 the full control effect.

SMILES	Vaccinia Venus	HCV inh	HCMV antiviral	Sm TGR inh	Vaccinia mCherry	FMDV inh
COC(=O)c1cc2sc(Cl)cc2n1Cc1nc(-c2ccccc2)oc1C	-9%	-5%	-8	-32%	-22%	-3%
O=C(NCc1cccnc1)c1cccc(F)c1	-4%	-9%	29	4%	.	?
COc1ccc(/C=C2\CCCC3C2=NC(=S)NC3c2ccc(OC)cc2)cc1 (stereo unspecified)	-6%	?	50	-24%	-5%	-7%
CCCCC1=CC2=C(c3ccco3)C(=O)C(C)(OC(=O)c3ccc(OC)cc3)C(=O)C2=CN1C1CC1 (stereo unspecified)	-27%	-8%	-29	0%	?	-25%
COCCN1C=C2C(=O)C(C)(OC(=O)CCC(=O)OC)C(=O)C=C2C=C1C1CC1 (stereo unspecified)	0%	5%	.	-10%	-16%	-17%
Cc1cc(C)cc(-n2c(SCC(=O)Nc3cccc(F)c3)nc3c([nH]c4ccccc43)c2=O)c1	6%	.	8	-1%	4%	?
O=C(NC(=S)N1CCCCCC1)c1ccc(Cl)cc1Cl	-26%	-3%	-29	13%	-26%	2%
O=C(NC1CCCc2c1cnn2-c1ccc(F)cc1F)c1ccccc1N1CCOCC1 (stereo unspecified)	-15%	.	-75*	-3%	-5%	-19%
CC(=O)[C@H]1CC[C@H]2[C@@H]3CC=C4C[C@@H](OS(=O)(=O)O)CC[C@]4(C)[C@H]3CC[C@]12C	-10%	0%	-71*	.	-8%	-19%
Cn1cc(CNC(=O)C2CCC(=O)N(Cc3cccc(C(F)(F)F)c3)C2)cn1 (stereo unspecified)	-12%	-1%	-1	0%	-10%	-3%
CCCc1cc(=O)oc2cc(C)cc(OCC(=O)Nc3cccnc3)c12	.	?	+	0%	.	-15%
COc1ccc(CCN2C(=O)c3[nH]nc(-c4ccccc4O)c3C2c2cccc(Cl)c2)cc1 (stereo unspecified)	?	?	?	19%	2%[1.46 µM]	-13%
Cc1cc(C)cc(NC(=O)c2cccc(N3C(=O)C4C5C=CC(C5)C4C3=O)c2)c1 (stereo unspecified)	-9%	-12%	-13	0%	-18%	10%
CC1(C)CC(N2CCCC2)=CC(=[N+]2CCCC2)C1	.	-20%	-94*	-12%	.	?
COc1cccc(C(=O)NCCSc2ccc(C)cc2)c1	-13%	-20%	?	1%	-11%	-9%
CC(=O)Nc1ccc(OCC(=O)Nc2ccc(Cl)c(S(=O)(=O)N3CCOCC3)c2)cc1	.	?	-71*	.	.	.
O=C(CSc1nnc(-c2ccco2)n1Cc1ccccc1)c1ccccc1	-21%	-20%	21	45µM*	.	18%
Cc1cccc(Nc2nnc(-c3ccc(N4CCOCC4)c([N+](=O)[O-])c3)c3ccccc23)c1	-27%	14µM*	-68*	3%	-13%	-13%
COc1ccccc1C=CC(=O)C=Cc1ccccc1OC	?	?	-100*	.	?	?
c1ccc(-n2c(SCc3nc(-c4cccs4)no3)nnc2-c2ccco2)cc1	-21%	?	-40	45µM*	-25%	.
O=C(CSC1=NC2(CCCCC2)N=C1c1ccccc1)Nc1ccc2c(c1)OCCO2	.	11µM*	11	5%	.	0%
O=C(Oc1c(-c2ccccc2)c(=O)n2c3c(cccc13)CC2)c1ccc(F)cc1	-4%	11%	71	-5%	-10%	-7%
O=C1CC(c2cccc(F)c2)c2c(c3ccccc3[nH]c2=O)O1 (stereo unspecified)	0%	6%	18	4%	5%	-14%
CCCCn1c(N)c(N(CCOC)C(=O)CSCc2ccccc2C)c(=O)[nH]c1=O	-13%	2%	-97*	-13%	i	-7%
COC(=O)c1ccc(NC(=O)CSc2nncn2-c2ccccn2)cc1	0%	5%	-72*	-27%	i	11%
SMILES	Vaccinia Venus	HCV inh	HCMV antiviral	Sm TGR inh	Vaccinia mCherry	FMDV inh
COc1cc(OC)c(C2CC(=O)N3CN(c4ccccc4C)CSC3=C2C#N)cc1OC (stereo unspecified)	.	?	11	32µM*	.	.
CCOc1ccc(C(=O)Nc2ccc(S(=O)(=O)Nc3nccc(C)n3)cc2)cc1OCC	-9%	10%	-14	3%	i	8%
COc1ccc(N(CC(=O)N2CCN(c3cccc(Cl)c3)CC2)S(=O)(=O)c2c(C)noc2C)cc1	-14%	?	-67*!	-5%	-21%	-24%
Cc1ccc(-c2nc3c(c(=O)c4ccccc4n3C)c(=O)n2Cc2ccco2)cc1	-1%	?	-14	32µM*	-21%	?
Cc1ccccc1C(=O)N1[C@@H](C(C)C)COc2cc(Br)ccc2S1(=O)=O	-10%	-10%	-10	.	-15%	40µM*
COc1ccc(/C=C2/SC(=S)N(CCCC(=O)N3CCN(C)CC3)C2=O)cc1	?	-28%	-100*	-9%	?	13%
FC(F)(F)c1ccccc1NC(=S)Nc1cccc2cnccc12	-9%	3%	-28	35µM*	-7%	?
COCCn1c(SCC(=O)c2c(N)n(C3CC3)c(=O)[nH]c2=O)nnc1-c1ccc(Cl)cc1	.	2%	0	-6%	.	-10%
COc1ccc(CCN2C(=O)CCC2(C)C(=O)NCc2cccnc2)cc1OC (stereo unspecified)	-10%	-4%	5	-9%	0%	-5%
Cc1ccc(NC(=O)CCS(=O)(=O)c2ccc3c(c2)oc(=O)n3C)c(Br)c1	-8%	.	-20	32µM*	-20%	-20%
CC(=O)NC(CC(C)C)C(=O)NC(Cc1ccccc1)C(N)=O (stereo unspecified)	.	18%	.	3%	.	32%
C=C1[C@@H](O)[C@@H]2O[C@]3(CC[C@H](/C=C/[C@@H](C)[C@@H]4CC(C)=CC5(O[C@H](C[C@@](C)(O)C(=O)OC)CC[C@H]5O)O4)O3)CC[C@H]2O[C@@H]1[C@@H](O)C[C@H](C)[C@H]1OC2(CCCCO2)CC[C@H]1C (stereo partly specified)	1.3µM*	0.56µM*	.	.	1.3µM*	10%
NC(=O)c1ccccc1NC(=O)/C=C/C(=O)O	6%	18%	4	3%	-3%	15%
COc1cccc(Nc2nc(-c3ccccc3)c3cc(C)ccc3n2)c1	-7%	.	-36	14%	-11%	-20%
O=C(Cc1ccsc1)Nc1ccc(S(=O)(=O)C(F)F)cc1	?	5%	25	-4%	10µM*	17%
CC/C(=N/N=C(/CC)c1ccc(O)cc1)c1ccc(O)cc1	.	?	-99*	.	.	20%
Cc1cc(C)c2nc(N(CCN(C)C)C(=O)c3ccc(S(=O)(=O)N(C)CC4CCCO4)cc3)sc2c1 (stereo unspecified)	.	-12%	6	-1%	.	-1%
Cc1nc(C(F)(F)F)ccc1C(=O)N1CCC1(C)C(=O)NS(=O)(=O)c1ccc(Cl)cc1 (stereo unspecified)	-3%	.	24	.	i	-10%
O=C(Cn1cnc2c(OCc3ccccc3)ncnc21)NCCCN1CCCC1=O	5%	0.56µM*	16	.	-13%	-16%
O=C(Nc1ccc(Cl)cc1)Nc1ccc2c(c1)N1CCN=C1S2	?	10µM*	?	0%	-21%	0%
CCN(CC)C(=O)c1nc[nH]c1C(=O)N1CCC(C)CC1	-9%	9%	1	.	-12%	-21%
